The assay in a line: chemical genetic growth profiling, strain panel (AID 1159580).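 Also: tested at 20 µM; growth read once vehicle control cultures reached saturation at 30 °C; 1 = growth at the plate median or of vehicle wells; lower values mean less growth of the strain.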 The following applies: S. cerevisiae deletion strains, growth OD.
Setting [1] is: locus YAL040C, strain CLN3, hits give low values.
The mark [2] stands for this setting: locus YCL061C, strain MRC1 (second series), hits give low values.
Setting [3] is: locus YDR363W, strain ESC2, hits give low values.
[4] abbreviates: locus YER002W, strain NOP16, hits give low values.
The mark [5] stands for this setting: locus YGR078C, strain PAC10, hits give low values.
[6] abbreviates: locus YNL175C, strain NOP13, hits give low values.
Where [7] appears, read: locus YNL197C, strain WHI3, hits give low values.
The mark [8] stands for this setting: locus YNL224C, strain SQS1, hits give low values.
Where [9] appears, read: locus YNL322C, strain KRE1, hits give low values.
Where [10] appears, read: locus YOR083W, strain WHI5 (second series), hits give low values.

Each structure is given as a SMILES string. In all, about 5,500 compounds went through this assay and about 2,000 (36%) were called active. Not shown: some 18% with an inconclusive outcome. Some of the results follow. Unmarked numbers belong to inactive results. Rule as the data show it: active = normalized growth mostly below about 0.91 (no sharp cut-off); inconclusive = no clear call, values can overlap the other calls; inactive = mostly above about 0.92.

As for `NC(N)=Nc1ccc2[nH]c3c(c2c1)C[C@@]1(O)[C@H]2Cc4ccc(O)c5c4[C@@]1(CCN2CC1CC1)[C@H]3O5`, the normalized growth (locus YAL013W, strain DEP1, hits give low values) is 1.02; the normalized growth under setting [1] is 1.07; the normalized growth under setting [2] is 0.991; the normalized growth (locus YDR150W, strain NUM1, hits give low values) is 0.986; the normalized growth under setting [3] is 1.04; the normalized growth under setting [4] was 1.01. Further, the normalized growth under setting [5] is 0.991; the normalized growth (locus YJR075W, strain HOC1, hits give low values) was 1.01; the normalized growth under setting [6] was 0.998; the normalized growth under setting [7] was 0.985; the normalized growth under setting [8] is 1; the normalized growth under setting [9] is 1.03. Further, the normalized growth under setting [10] was 0.97.

As for `Oc1ccc(C2CNCc3sccc32)cc1O` (stereo unspecified), the normalized growth runs as follows: under setting [1], 1.01; under setting [2], 0.962; under setting [3], 0.999; under setting [4], 1; under setting [5], 0.998; (locus YMR263W, strain SAP30, hits give low values) 1. The normalized growth was 1.01 (locus YNL128W, strain TEP1, hits give low values); 0.963 (locus YNL153C, strain GIM3, hits give low values); 0.995 under setting [6]; 0.995 under setting [7]; 1 under setting [8]; 0.892 (active) under setting [9]. Also, under setting [10], the normalized growth was 1.

These data come from PubChem BioAssay AID1159580 (chemical genetic matrix, 2015).
